Bioassay records from PubChem.
Eya2 phos inh: inhibitors of human Eya2 phosphatase activity. O00167. recombinant Eya2, OMFP fluorescence dephosphorylation (OMFP is methylfluorescein phosphate). Potency, µM (highest dose often 76.9 µM), inactives show at the highest dose activity, negative = inhibition, usual class: inhibitors. 330,000 tested, 0.006% active; note: potency is the fitted concentration of half-maximal effect
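Eya2 (0.2 uM) preincubated 10 min at ambient with compound, then OMFP substrate added at 50 uM; 10 min reaction in 50 mM HEPES pH 7.5, 50 mM NaCl, 5 uM MgCl2, 0.05% BSA, 1 mM DTT. Fluorescence read at Ex 485/Em 525 nm.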
CtBP-E1A blk: inhibitors of CtBP/E1A interaction. AlphaScreen GST-E1A/His-CtBP binding, 1536-well; hits give low values. activity change, % (test concentration not listed). 340,000 tested, 0.49% active. AID 651724; in the data active = activity change below about -65%; inconclusive = mostly about -30% to -63%
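Protein mix (5X: 125 nM each GST-E1A, His-CtBP) was incubated with pinned compound 2 h at 37 deg C in dark, in 50 mM Tris pH 8.0 buffer with 300 mM NaCl. Glutathione donor and nickel acceptor beads followed; AlphaScreen signal read after 1 h.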
Six1-Eya2 inh: blocks human Six1 binding to Eya2. AID 651725. activity change, % (no concentration beside the values). 360,000 tested, 0.56% active. AlphaScreen GST-Six1/His-Eya2 binding, biochemical; hits give low values; in the data active = activity change below about -65%; inconclusive = mostly about -30% to -63%
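AlphaScreen luminescence read after one hour at 37 °C in darkness. Pin-transferred compounds met GST-Six1 and His-Eya2 protein (5X stock 250 nM/500 nM) plus glutathione donor and Ni-chelate acceptor beads (5X, 50 ug/mL).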
RGS4 inh: inhibitors of human regulator of G protein signaling 4; Potency, µM (doses to about 114 µM), for inactives: at the top dose activity change, negative = inhibition, actives largely listed as inhibitors; Transcreener GDP fluorescence polarization, RGS4-accelerated GTP hydrolysis; P49798; 390,000 tested, 0.039% active; note: potency is the fitted concentration of half-maximal effect; nearly all actives have a fitted effect of over 75% in size
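MLSMR compounds (23 nl, pin-transferred) preincubated 10 min at room temperature with a 500nM (2x) first reagent, then RGS4 at 900nM (2x) plus Transcreener GDP mix added; fluorescence polarization (620/688 nm) read before and after 90 min at 30 °C.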
USP2a block: blocks human ubiquitin-specific protease USP2a | AID 463254 | USP2 core, Ub-CHOP2 coupled fluorogenic reporter, 485/531 | 330,000 tested, 0.01% active | Potency, µM (titrated, usually from 38.3 µM), for the others: at the top dose activity change, negative = inhibition, most hits filed as inhibitors | O75604;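 note: potency is the fitted concentration of half-maximal effect; plate controls were DMSO wells for no effect and full inhibition by NEM control for full effect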
Target sequence (O75604 whole entry, looked up): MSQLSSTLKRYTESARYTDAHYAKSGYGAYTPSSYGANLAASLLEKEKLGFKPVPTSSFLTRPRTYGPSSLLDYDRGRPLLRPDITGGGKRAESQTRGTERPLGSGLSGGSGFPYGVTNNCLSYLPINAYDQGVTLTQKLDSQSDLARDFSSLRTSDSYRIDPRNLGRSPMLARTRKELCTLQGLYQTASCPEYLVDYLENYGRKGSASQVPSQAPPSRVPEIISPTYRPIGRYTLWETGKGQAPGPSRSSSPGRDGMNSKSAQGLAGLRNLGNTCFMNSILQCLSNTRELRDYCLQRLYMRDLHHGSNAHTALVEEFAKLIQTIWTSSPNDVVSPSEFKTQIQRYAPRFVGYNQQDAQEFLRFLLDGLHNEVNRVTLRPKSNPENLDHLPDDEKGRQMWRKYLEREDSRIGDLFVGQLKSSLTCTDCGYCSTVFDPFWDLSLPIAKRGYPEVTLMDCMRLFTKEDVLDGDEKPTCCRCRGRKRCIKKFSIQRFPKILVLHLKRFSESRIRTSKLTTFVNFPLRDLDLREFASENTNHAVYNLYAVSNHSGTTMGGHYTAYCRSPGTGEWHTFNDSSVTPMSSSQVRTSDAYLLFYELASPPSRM
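Cell-free coupled assay: 10nM USP2 core preincubated 30min RT with compound in Tris-HCl pH 8.0/CaCl2/CHAPS buffer, then 25nM Ub-CHOP2 and 25nM reporter substrate; fluorescence (Ex 485/Em 531) read after 60min RT, normalized to NEM inhibition, concentration-response curves fitted.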
PI4K2A block: PI4K2A (human) kinase inhibition; purified PI4K2A, ADP-Glo luminescence, 1 h; hits give low values; activity change, negative = inhibition, % at 76.9 µM; AID 1346378; Q9BTU6; 420,000 tested, 0.13% active; in the data active = activity change below about -50%; inconclusive = mostly about -30% to -49%;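 note: -100% = wells without enzyme as full effect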
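Compounds are screened against recombinant PI4K2A using PI as substrate and ATP, the latter dispensed at 300 microM. Reactions run one hour at ambient temperature before ADP-Glo detection; full inhibition defined by wells lacking enzyme.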
An asterisk follows results filed as active. Only some compounds are listed: those with a hit (about 0.72% of all), similar ones and a draw of the others. Unless noted, calls come from the whole dose curve; as a rule, active = well fitted curve in the direction sought with a large enough effect; inconclusive = small, poorly fitted or top-dose-only effect, or another doubt; inactive = no such curve, though single readings can be large; an effect the other way counts as inactive or inconclusive. Unless noted, % is set by controls: 0 for no effect and ±100 for the full control effect.

Screening O=c1c(Cl)c(N2CCCCC2)cnn1-c1nc2ccccc2[nH]1 returned Eya2 phos inh 8.0%, CtBP-E1A blk 8.2, Six1-Eya2 inh 6.3, RGS4 inh -6.8%, USP2a block -1.4% and PI4K2A block -25.0.
O=C(O)C1=C(C2CCCCC2)C(=O)c2ccccc21 was read as CtBP-E1A blk -15.2, Six1-Eya2 inh 24.6, RGS4 inh -53.7% and PI4K2A block 8.2.
Screening CC(C)N(C(=O)Nc1ccc2nsnc2c1)C(C)C returned Eya2 phos inh -4.7%, CtBP-E1A blk inconclusive, Six1-Eya2 inh 0.3, RGS4 inh inconclusive, USP2a block 20.7% and PI4K2A block -68.1*.
Cc1cc2c(cc1CC(=O)c1sccc1S(=O)(=O)Nc1onc(C)c1Cl)OCO2 was read as PI4K2A block -1.2.
Screening O=[N+]([O-])c1ccc(O)c2ncccc12 returned Eya2 phos inh 2.4%, CtBP-E1A blk -95.6*, Six1-Eya2 inh -90.8*, RGS4 inh 3.1%, USP2a block -7.5% and PI4K2A block -20.0.
Screening CSc1cccc(NC(=O)C2CCN(S(=O)(=O)c3ccc4[nH]c(=O)ccc4c3)CC2)c1 returned RGS4 inh 7.2% and PI4K2A block -4.6.
O=C(Nc1cccc(O)c1)c1cccc(S(=O)(=O)N2CCCC2)c1 was read as Eya2 phos inh -10.6%, CtBP-E1A blk inconclusive, Six1-Eya2 inh -72.3*, RGS4 inh -1.0%, USP2a block 1.0% and PI4K2A block -5.2.
C/C(=N\NC(=O)COc1ccccc1-c1ccccc1)c1cccnc1 was read as Eya2 phos inh -11.9%, CtBP-E1A blk 0.9, Six1-Eya2 inh 0.7, RGS4 inh -12.4%, USP2a block 4.0% and PI4K2A block 7.3.
`CN1CCN(c2ccc(NC(=O)c3cccc(S(=O)(=O)N4CCCC4)c3)cc2)CC1` gave Eya2 phos inh 1.0%, CtBP-E1A blk -7.7, Six1-Eya2 inh -3.7, RGS4 inh 4.9%, USP2a block 3.4% and PI4K2A block -2.2.
Screening COc1ccc(-c2[nH]ncc2N=Nc2ccccc2)cc1 returned Eya2 phos inh -9.4%, CtBP-E1A blk inconclusive, Six1-Eya2 inh -19.4, RGS4 inh 6.0%, USP2a block 4.4% and PI4K2A block 1.1.
`Cc1cccc(NC2=C(NCCO)C(=O)c3ccccc3C2=O)c1` gave Eya2 phos inh -2.3%, CtBP-E1A blk -24.0, Six1-Eya2 inh -67.2*, RGS4 inh -17.0%, USP2a block -0.1% and PI4K2A block inconclusive.
`O=C(COc1ccccc1)NCC(=O)N/N=C/c1ccc(O)cc1O` gave Eya2 phos inh 7.9%, CtBP-E1A blk -91.5*, Six1-Eya2 inh -79.7*, RGS4 inh -8.9%, USP2a block 0.4% and PI4K2A block 3.6.
Screening C/C(=N\NC(=O)c1ccccn1)c1ccc(Cl)cc1 returned Eya2 phos inh -16.1%, CtBP-E1A blk -13.9, Six1-Eya2 inh -15.6, RGS4 inh 8.4%, USP2a block 3.2% and PI4K2A block -3.8.
O=C(/C=C/c1cc(Br)ccc1F)OCC(=O)N1CCOCC1 was read as Eya2 phos inh 0.2%, CtBP-E1A blk -81.5*, Six1-Eya2 inh -24.0, RGS4 inh -0.8%, USP2a block 2.7% and PI4K2A block -1.7.
For C/C(=N\NC(=O)c1ccc(Cl)cc1)c1ccccn1 the results were Eya2 phos inh 9.3%, CtBP-E1A blk inconclusive, Six1-Eya2 inh -89.7*, RGS4 inh 16.3%, USP2a block 0.7% and PI4K2A block -3.2.
COc1cc(O)c(C=NN2C(=O)CSC2=S)c(OC)c1 was read as CtBP-E1A blk inconclusive, Six1-Eya2 inh -87.2* and PI4K2A block -0.2.
